We go through 20 compounds from the supplement of paper PMC6853941.

One assay has as its system MCF10A. Briefly: perturbation Mahalanobis distance of morphological profile vs DMSO controls (Mahalanobis distance (SD units)); higher = stronger morphological change, active = 7 or more. The note with it: screen batch: Batch1_Mahalanobis_Distance; 72 h. As for the experimental part:
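MCF10A cells were seeded onto drugs dispensed acoustically into 384-well plates, using one dose per drug chosen from its human peak plasma concentration, and incubated for 72 h at 37 °C. Cells were stained for DNA, tubulin and mitochondria and imaged; 78 CellProfiler features were extracted, plate-normalised and compared with DMSO wells.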
Regarding `NC(N)=NC(=O)c1nc(Cl)c(N)nc1N` [Amiloride] (1.1 µM), the “perturbation Mahalanobis distance” value was 5.52 (inactive).

As for `CCCCN(CCCC)CCC(O)c1cc2c(Cl)cc(Cl)cc2c2cc(C(F)(F)F)ccc12` (stereo not given) [Halofantrine] (63.9 µM), the “perturbation Mahalanobis distance” value was 7.37 (active).

For the compound `CC12CC3CC(C)(C1)CC(N)(C3)C2` [Memantine] (1.3 µM), the “perturbation Mahalanobis distance” value is 4.28 (inactive).

With `NS(=O)(=O)Cc1noc2ccccc12` [Zonisamide] (141.4 µM), the “perturbation Mahalanobis distance” value was 2.42 (inactive).

Consider `CO/N=C(\C(=O)N[C@@H]1C(=O)N2C(C(=O)O)=C(CSc3nnnn3C)CS[C@H]12)c1csc(N)n1` [Cefmenoxime] (183.8 µM), for which the “perturbation Mahalanobis distance” value was 3.87 (inactive).

Consider `Cc1nc(-c2ccc(OCC(C)C)c(C#N)c2)sc1C(=O)O` [Febuxostat] (178 µM), for which the “perturbation Mahalanobis distance” value was 2.73 (inactive).

For `Cc1cn[nH]c1` [Fomepizole] (299.6 µM), the “perturbation Mahalanobis distance” value is 2.14 (inactive).

For the compound `CN1CCC(=C2c3ccccc3CCc3cccnc32)CC1` [Azatadine] (0.43 µM), the “perturbation Mahalanobis distance” value is 2.42 (inactive).

Take `CN(C)c1nc(N(C)C)nc(N(C)C)n1` [Altretamine] (98.9 µM): the “perturbation Mahalanobis distance” value was 2.75 (inactive).

Regarding `COC(=O)[C@H](c1ccccc1Cl)N1CCc2sccc2C1` [Clopidogrel] (0.12 µM), the “perturbation Mahalanobis distance” value is 3.1 (inactive).

Consider `O=C1CC2(CCCC2)C(O)C(=O)N1CCCCN1CCN(c2ncccn2)CC1` (stereo not given) [6-Hydroxybuspirone] (0.05 µM), for which the “perturbation Mahalanobis distance” value is 3.46 (inactive).

In the case of `CNC(=O)c1cc(Oc2ccc(NC(=O)Nc3ccc(Cl)c(C(F)(F)F)c3)cc2)ccn1` [Sorafenib] (10.76 µM), the “perturbation Mahalanobis distance” value is 2.94 (inactive).

Turning to `CC(=O)c1ccc(S(=O)(=O)NC(=O)NC2CCCCC2)cc1` [Acetohexamide] (10 µM), the “perturbation Mahalanobis distance” value is 3.84 (inactive).

`NCCc1ccc(O)c(O)c1` [Dopamine] (2.5 µM): the “perturbation Mahalanobis distance” value is 4.23 (inactive).

For the compound `Nc1ccc(O)c(C(=O)O)c1` [Mesalazine] (39.2 µM), the “perturbation Mahalanobis distance” value was 3.41 (inactive).

With `COC(=O)Nc1nc2ccc(C(=O)c3ccccc3)cc2[nH]1` [Mebendazole] (1.7 µM), the “perturbation Mahalanobis distance” value was 5.89 (inactive).

As to `CCS(=O)(=O)CCn1c([N+](=O)[O-])cnc1C` [Tinidazole] (192.9 µM), the “perturbation Mahalanobis distance” value is 2.45 (inactive).

As for `S=c1nc[nH]c2nc[nH]c12` [6-Mercaptopurine] (9.9 µM), the “perturbation Mahalanobis distance” value is 2.97 (inactive).

For `CCN(CC)CCNC(=O)c1c(C)[nH]c(/C=C2\C(=O)Nc3ccc(F)cc32)c1C` [Sunitinib] (0.73 µM), the “perturbation Mahalanobis distance” value was 3.08 (inactive).

With `CCCc1nc(C(C)(C)O)c(C(=O)O)n1Cc1ccc(-c2ccccc2-c2nn[nH]n2)cc1` [Olmesartan] (10 µM), the “perturbation Mahalanobis distance” value was 2.22 (inactive).

The assay is the same for the next values; noted with them: screen batch: Batch2_Mahalanobis_Distance; 72 h.
Regarding `NC(N)=NC(=O)c1nc(Cl)c(N)nc1N` [Amiloride] (1.1 µM), the “perturbation Mahalanobis distance” value was 3.78 (inactive).

With `CCCCN(CCCC)CCC(O)c1cc2c(Cl)cc(Cl)cc2c2cc(C(F)(F)F)ccc12` (stereo not given) [Halofantrine] (63.9 µM), the “perturbation Mahalanobis distance” value was 2.57 (inactive).

On to `CC12CC3CC(C)(C1)CC(N)(C3)C2` [Memantine] (1.3 µM), for which the “perturbation Mahalanobis distance” value is 3.3 (inactive).

On to `NS(=O)(=O)Cc1noc2ccccc12` [Zonisamide] (141.4 µM), for which the “perturbation Mahalanobis distance” value was 2.95 (inactive).

Turning to `CO/N=C(\C(=O)N[C@@H]1C(=O)N2C(C(=O)O)=C(CSc3nnnn3C)CS[C@H]12)c1csc(N)n1` [Cefmenoxime] (183.8 µM), the “perturbation Mahalanobis distance” value was 4.1 (inactive).

Consider `Cc1nc(-c2ccc(OCC(C)C)c(C#N)c2)sc1C(=O)O` [Febuxostat] (178 µM), for which the “perturbation Mahalanobis distance” value is 3.22 (inactive).

Turning to `Cc1cn[nH]c1` [Fomepizole] (299.6 µM), the “perturbation Mahalanobis distance” value is 3.81 (inactive).

Take `CN1CCC(=C2c3ccccc3CCc3cccnc32)CC1` [Azatadine] (0.43 µM): the “perturbation Mahalanobis distance” value was 2.53 (inactive).

In the case of `CN(C)c1nc(N(C)C)nc(N(C)C)n1` [Altretamine] (98.9 µM), the “perturbation Mahalanobis distance” value was 3.12 (inactive).

Regarding `COC(=O)[C@H](c1ccccc1Cl)N1CCc2sccc2C1` [Clopidogrel] (0.12 µM), the “perturbation Mahalanobis distance” value was 2.59 (inactive).

For the compound `O=C1CC2(CCCC2)C(O)C(=O)N1CCCCN1CCN(c2ncccn2)CC1` (stereo not given) [6-Hydroxybuspirone] (0.05 µM), the “perturbation Mahalanobis distance” value is 3.29 (inactive).

Take `CNC(=O)c1cc(Oc2ccc(NC(=O)Nc3ccc(Cl)c(C(F)(F)F)c3)cc2)ccn1` [Sorafenib] (10.76 µM): the “perturbation Mahalanobis distance” value was 2.6 (inactive).

Regarding `CC(=O)c1ccc(S(=O)(=O)NC(=O)NC2CCCCC2)cc1` [Acetohexamide] (10 µM), the “perturbation Mahalanobis distance” value is 4.7 (inactive).

Regarding `NCCc1ccc(O)c(O)c1` [Dopamine] (2.5 µM), the “perturbation Mahalanobis distance” value was 4.04 (inactive).

Turning to `Nc1ccc(O)c(C(=O)O)c1` [Mesalazine] (39.2 µM), the “perturbation Mahalanobis distance” value was 2.94 (inactive).

Consider `COC(=O)Nc1nc2ccc(C(=O)c3ccccc3)cc2[nH]1` [Mebendazole] (1.7 µM), for which the “perturbation Mahalanobis distance” value was 3.69 (inactive).

Regarding `CCS(=O)(=O)CCn1c([N+](=O)[O-])cnc1C` [Tinidazole] (192.9 µM), the “perturbation Mahalanobis distance” value is 2.69 (inactive).

Turning to `S=c1nc[nH]c2nc[nH]c12` [6-Mercaptopurine] (9.9 µM), the “perturbation Mahalanobis distance” value was 8.34 (active).

Regarding `CCN(CC)CCNC(=O)c1c(C)[nH]c(/C=C2\C(=O)Nc3ccc(F)cc32)c1C` [Sunitinib] (0.73 µM), the “perturbation Mahalanobis distance” value is 2.88 (inactive).

For `CCCc1nc(C(C)(C)O)c(C(=O)O)n1Cc1ccc(-c2ccccc2-c2nn[nH]n2)cc1` [Olmesartan] (10 µM), the “perturbation Mahalanobis distance” value is 2.24 (inactive).
